This note sets out measurements from PubChem BioAssay (NCI).

This is part of a sample that, as a whole, favours compounds with a hit. Of some 83,000 tested, about 20% had one in any assay.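 For each line, cells grew in 96-well plates with the test compound present at a single concentration for 48 hours.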 Values without a mark were called inactive. The source made the active and inactive calls. Rule for the calls: active = growth percent below 10; inactive = the rest.

This assay deals with MCF7 breast. The assay is described as follows: NCI-60 one-dose screen, 48 h (100 = growth as untreated, 0 = no growth, -100 = all killed). Particulars: 10 µM unless noted.
Consider `S=c1[nH]cccc1-c1nnc2n1Nc1nc3ccccc3cc1CS2`, for which the growth was 103%.
Regarding `O=C(Nc1cccc(Cl)c1)c1cc(Cl)ccc1O`, the growth is 4.21% (active).
`CCc1c(Nc2ccc(C)cc2)[nH]c(N)nc1=S`: the growth was 91.3%.
For `CC(=O)N1N=C(c2cccc(Nc3ccncc3)c2)CC1c1ccccc1` (centres undefined) the value was 81.3%.
For `CCN(CC)CCCC(C)Nc1cc(-c2cccc(OC(F)(F)F)c2)nc2ccc(N3CCCC3)cc12` (centres undefined), the growth was -10% (active).
As to `COc1ccc(C(=O)/C=C/c2ccc(OCc3ccccc3)c(OC)c2)cc1OC`, the growth was 22.5%.
In the case of `CC[C@H](C)[C@@H]1NC(=O)[C@H](Cc2ccc(O)cc2)N(C)C(=O)[C@H](Cc2ccccc2)NC(=O)CN(C)C(=O)[C@@H]2CCCN2C(=O)[C@@H](Cc2ccccc2)N(C)C(=O)[C@H](CC(C)C)NC1=O`, the growth was -25% (active).
`NC(=S)N/N=C/c1ccc(OC(=O)COc2cc(Cl)c(Cl)cc2Cl)cn1`: the growth is 28.5%.
As to `COc1ccccc1Nc1cc(O)c2c(=O)cc(-c3ccccc3)oc2c1`, the growth is 17.3%.
The same measure for `O=c1[nH]nc(-c2ccc(Cl)cc2)cc1Cc1cccc([N+](=O)[O-])c1`: 84.8%.
Take `COc1ccc(C(=O)c2cc3c(N)c(C(=O)Nc4ccc(Cl)cc4)sc3nc2C)cc1`: the growth is 61.8%.
For `O=CNc1cc(Cl)cc(Cl)c1`, the growth is 98.3%.
For `O=C(Nc1ccc(Cl)cc1)Nc1ccc(Cl)c(Cl)c1` the value was -4.33% (active).
The same measure for `c1ccc(-c2nn(-c3ccccc3)[n+](-c3cccc4ccccc34)n2)cc1`: 11.7%.
